# Laboratory results reported in ChEMBL document CHEMBL1961873, “Compounds: GSK PKIS; Assays: Nanosyn kinase panel” (2012).
# Key:
# [1] = target: Tyrosine-protein kinase Fer (Homo sapiens) (UniProt P16591); conditions: at 1 µM
# [2] = target: Tyrosine-protein kinase Fes/Fps (Homo sapiens) (UniProt P07332); conditions: at 0.1 µM
# [3] = target: Tyrosine-protein kinase Fes/Fps (Homo sapiens) (UniProt P07332); conditions: at 1 µM
# [4] = target: Fibroblast growth factor receptor 1 (Homo sapiens) (UniProt P11362); conditions: at 0.1 µM
# Sequence of Fibroblast growth factor receptor 1 (Homo sapiens) (P11362 22-822 limits assumed): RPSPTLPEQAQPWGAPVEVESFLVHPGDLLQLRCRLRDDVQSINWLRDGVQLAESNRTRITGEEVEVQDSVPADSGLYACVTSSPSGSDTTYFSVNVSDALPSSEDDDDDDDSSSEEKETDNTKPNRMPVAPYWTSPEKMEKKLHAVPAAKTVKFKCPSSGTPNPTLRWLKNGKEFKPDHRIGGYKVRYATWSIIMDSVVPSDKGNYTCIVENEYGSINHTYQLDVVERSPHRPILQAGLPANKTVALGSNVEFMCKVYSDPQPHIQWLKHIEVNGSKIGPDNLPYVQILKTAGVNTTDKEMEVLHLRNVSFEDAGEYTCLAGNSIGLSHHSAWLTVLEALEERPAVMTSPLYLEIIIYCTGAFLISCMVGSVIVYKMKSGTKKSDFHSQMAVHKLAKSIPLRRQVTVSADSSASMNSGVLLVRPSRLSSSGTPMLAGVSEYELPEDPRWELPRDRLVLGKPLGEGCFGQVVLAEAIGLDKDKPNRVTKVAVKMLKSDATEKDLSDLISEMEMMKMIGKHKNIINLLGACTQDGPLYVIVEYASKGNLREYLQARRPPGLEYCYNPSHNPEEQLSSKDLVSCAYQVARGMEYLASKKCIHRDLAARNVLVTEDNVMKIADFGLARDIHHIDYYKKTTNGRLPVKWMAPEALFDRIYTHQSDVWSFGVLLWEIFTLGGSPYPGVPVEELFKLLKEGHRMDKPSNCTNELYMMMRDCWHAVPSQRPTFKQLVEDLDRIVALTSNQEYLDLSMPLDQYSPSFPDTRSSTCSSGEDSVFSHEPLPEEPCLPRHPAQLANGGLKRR
# [5] = target: Fibroblast growth factor receptor 1 (Homo sapiens) (UniProt P11362); conditions: at 1 µM
# [6] = target: Fibroblast growth factor receptor 2 (Homo sapiens) (UniProt P21802); conditions: at 0.1 µM
# Sequence of Fibroblast growth factor receptor 2 (Homo sapiens) (P21802 22-821 limits assumed): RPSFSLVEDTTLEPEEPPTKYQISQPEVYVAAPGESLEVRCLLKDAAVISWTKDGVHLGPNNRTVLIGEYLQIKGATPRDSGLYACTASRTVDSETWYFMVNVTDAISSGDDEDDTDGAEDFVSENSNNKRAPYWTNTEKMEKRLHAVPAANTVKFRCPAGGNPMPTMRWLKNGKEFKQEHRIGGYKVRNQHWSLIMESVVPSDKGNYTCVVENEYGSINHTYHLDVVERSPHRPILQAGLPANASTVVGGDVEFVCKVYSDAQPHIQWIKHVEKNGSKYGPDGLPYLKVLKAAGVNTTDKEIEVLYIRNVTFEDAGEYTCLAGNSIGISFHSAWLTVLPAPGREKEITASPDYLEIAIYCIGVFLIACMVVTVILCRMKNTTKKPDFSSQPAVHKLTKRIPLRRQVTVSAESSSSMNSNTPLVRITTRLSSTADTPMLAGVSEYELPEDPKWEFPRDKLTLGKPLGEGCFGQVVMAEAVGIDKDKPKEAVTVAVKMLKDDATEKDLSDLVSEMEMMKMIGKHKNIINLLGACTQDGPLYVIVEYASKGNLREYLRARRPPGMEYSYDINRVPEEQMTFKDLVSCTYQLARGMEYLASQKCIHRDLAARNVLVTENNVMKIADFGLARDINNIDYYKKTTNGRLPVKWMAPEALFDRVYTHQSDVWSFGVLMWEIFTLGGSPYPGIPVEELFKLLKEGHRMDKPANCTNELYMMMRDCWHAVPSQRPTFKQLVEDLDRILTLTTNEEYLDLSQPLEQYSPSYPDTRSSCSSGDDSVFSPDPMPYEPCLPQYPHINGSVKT
# [7] = target: Fibroblast growth factor receptor 2 (Homo sapiens) (UniProt P21802); conditions: at 1 µM
# [8] = target: Fibroblast growth factor receptor 3 (Homo sapiens) (UniProt P22607); conditions: at 0.1 µM
# [9] = target: Fibroblast growth factor receptor 3 (Homo sapiens) (UniProt P22607); conditions: at 1 µM
# [10] = target: Fibroblast growth factor receptor 4 (Homo sapiens) (UniProt P22455); conditions: at 0.1 µM
# Sequence of Fibroblast growth factor receptor 4 (Homo sapiens) (P22455 22-802 limits assumed): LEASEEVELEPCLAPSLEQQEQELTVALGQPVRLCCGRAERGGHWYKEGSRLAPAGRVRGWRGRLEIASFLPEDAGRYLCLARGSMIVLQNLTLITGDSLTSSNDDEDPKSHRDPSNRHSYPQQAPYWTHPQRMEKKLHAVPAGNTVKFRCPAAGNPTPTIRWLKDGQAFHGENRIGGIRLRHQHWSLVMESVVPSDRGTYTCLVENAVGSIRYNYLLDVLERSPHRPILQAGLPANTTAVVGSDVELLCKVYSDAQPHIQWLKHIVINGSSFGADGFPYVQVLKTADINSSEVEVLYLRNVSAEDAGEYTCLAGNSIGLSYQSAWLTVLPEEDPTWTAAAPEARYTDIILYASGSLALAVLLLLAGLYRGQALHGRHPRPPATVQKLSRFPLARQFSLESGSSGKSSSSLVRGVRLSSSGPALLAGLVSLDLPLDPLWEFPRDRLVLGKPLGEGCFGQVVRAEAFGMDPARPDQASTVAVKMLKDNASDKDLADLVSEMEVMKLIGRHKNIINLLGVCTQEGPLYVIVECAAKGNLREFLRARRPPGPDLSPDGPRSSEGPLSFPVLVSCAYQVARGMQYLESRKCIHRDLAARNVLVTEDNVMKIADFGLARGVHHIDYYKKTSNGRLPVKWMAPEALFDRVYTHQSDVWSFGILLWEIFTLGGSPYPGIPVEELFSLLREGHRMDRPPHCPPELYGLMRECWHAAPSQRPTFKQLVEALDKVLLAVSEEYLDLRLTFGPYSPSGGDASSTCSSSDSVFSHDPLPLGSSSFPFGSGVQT
# [11] = target: Fibroblast growth factor receptor 4 (Homo sapiens) (UniProt P22455); conditions: at 1 µM
# [12] = target: Tyrosine-protein kinase Fgr (Homo sapiens) (UniProt P09769); conditions: at 0.1 µM
# Sequence of Tyrosine-protein kinase Fgr (Homo sapiens) (P09769 2-529 limits assumed): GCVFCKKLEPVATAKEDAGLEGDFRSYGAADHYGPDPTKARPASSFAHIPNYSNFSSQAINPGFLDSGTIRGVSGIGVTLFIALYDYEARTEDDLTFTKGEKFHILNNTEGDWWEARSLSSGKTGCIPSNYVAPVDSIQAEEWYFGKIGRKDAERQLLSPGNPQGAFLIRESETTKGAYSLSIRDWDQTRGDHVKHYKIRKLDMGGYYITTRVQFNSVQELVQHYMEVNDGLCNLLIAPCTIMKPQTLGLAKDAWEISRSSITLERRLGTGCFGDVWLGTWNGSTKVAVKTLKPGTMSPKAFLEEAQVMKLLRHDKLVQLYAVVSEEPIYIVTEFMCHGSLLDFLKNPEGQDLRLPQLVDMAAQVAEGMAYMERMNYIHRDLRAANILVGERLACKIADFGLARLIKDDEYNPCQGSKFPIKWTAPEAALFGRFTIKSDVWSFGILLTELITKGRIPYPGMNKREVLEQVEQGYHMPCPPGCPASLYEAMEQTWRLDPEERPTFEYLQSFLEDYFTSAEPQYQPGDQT
# [13] = target: Tyrosine-protein kinase Fgr (Homo sapiens) (UniProt P09769); conditions: at 1 µM
# [14] = target: Vascular endothelial growth factor receptor 1 (Homo sapiens) (UniProt P17948); conditions: at 0.1 µM
# Sequence of Vascular endothelial growth factor receptor 1 (Homo sapiens) (P17948 whole entry): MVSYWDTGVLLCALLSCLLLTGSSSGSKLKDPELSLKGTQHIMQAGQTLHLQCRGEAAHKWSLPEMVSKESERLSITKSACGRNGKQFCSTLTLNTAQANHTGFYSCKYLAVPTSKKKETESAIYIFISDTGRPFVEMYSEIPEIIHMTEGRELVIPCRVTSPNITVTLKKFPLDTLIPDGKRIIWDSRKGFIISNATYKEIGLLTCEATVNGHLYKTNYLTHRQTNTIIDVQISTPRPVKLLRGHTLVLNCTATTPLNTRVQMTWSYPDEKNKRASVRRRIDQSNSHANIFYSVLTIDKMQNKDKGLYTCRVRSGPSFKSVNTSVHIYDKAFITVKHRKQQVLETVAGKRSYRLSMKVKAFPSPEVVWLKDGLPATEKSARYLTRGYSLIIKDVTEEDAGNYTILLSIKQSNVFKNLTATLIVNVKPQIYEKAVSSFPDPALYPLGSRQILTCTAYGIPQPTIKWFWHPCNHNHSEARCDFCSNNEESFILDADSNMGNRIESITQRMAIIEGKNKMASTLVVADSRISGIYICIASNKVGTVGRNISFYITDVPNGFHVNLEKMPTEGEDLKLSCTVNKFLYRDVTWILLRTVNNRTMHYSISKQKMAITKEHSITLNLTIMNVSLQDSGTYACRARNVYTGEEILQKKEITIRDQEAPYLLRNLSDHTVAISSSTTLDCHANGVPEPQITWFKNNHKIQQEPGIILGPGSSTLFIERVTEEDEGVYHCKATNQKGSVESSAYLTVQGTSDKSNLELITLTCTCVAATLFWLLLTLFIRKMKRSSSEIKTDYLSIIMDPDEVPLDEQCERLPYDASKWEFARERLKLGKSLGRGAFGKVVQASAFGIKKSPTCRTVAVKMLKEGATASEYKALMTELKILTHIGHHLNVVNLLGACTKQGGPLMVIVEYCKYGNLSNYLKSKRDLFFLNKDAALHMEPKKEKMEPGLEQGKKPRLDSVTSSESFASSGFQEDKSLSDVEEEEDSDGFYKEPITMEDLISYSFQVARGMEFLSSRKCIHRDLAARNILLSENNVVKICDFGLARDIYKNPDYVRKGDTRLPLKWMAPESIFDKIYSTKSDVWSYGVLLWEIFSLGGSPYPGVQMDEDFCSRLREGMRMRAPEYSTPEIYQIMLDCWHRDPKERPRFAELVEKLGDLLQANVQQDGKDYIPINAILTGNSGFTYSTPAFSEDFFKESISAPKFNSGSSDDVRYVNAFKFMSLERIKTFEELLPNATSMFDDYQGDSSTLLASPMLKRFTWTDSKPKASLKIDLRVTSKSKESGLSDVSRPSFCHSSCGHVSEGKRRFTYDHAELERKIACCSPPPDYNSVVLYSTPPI
# [15] = target: Vascular endothelial growth factor receptor 1 (Homo sapiens) (UniProt P17948); conditions: at 1 µM
# [16] = target: Receptor-type tyrosine-protein kinase FLT3 (Homo sapiens) (UniProt P36888); conditions: at 0.1 µM
# [17] = target: Receptor-type tyrosine-protein kinase FLT3 (Homo sapiens) (UniProt P36888); conditions: at 1 µM
# [18] = tested on: T1, Receptor-type tyrosine-protein kinase FLT3 (Homo sapiens), P36888 [D835Y]; conditions: at 0.1 µM
# T1 sequence (whole entry): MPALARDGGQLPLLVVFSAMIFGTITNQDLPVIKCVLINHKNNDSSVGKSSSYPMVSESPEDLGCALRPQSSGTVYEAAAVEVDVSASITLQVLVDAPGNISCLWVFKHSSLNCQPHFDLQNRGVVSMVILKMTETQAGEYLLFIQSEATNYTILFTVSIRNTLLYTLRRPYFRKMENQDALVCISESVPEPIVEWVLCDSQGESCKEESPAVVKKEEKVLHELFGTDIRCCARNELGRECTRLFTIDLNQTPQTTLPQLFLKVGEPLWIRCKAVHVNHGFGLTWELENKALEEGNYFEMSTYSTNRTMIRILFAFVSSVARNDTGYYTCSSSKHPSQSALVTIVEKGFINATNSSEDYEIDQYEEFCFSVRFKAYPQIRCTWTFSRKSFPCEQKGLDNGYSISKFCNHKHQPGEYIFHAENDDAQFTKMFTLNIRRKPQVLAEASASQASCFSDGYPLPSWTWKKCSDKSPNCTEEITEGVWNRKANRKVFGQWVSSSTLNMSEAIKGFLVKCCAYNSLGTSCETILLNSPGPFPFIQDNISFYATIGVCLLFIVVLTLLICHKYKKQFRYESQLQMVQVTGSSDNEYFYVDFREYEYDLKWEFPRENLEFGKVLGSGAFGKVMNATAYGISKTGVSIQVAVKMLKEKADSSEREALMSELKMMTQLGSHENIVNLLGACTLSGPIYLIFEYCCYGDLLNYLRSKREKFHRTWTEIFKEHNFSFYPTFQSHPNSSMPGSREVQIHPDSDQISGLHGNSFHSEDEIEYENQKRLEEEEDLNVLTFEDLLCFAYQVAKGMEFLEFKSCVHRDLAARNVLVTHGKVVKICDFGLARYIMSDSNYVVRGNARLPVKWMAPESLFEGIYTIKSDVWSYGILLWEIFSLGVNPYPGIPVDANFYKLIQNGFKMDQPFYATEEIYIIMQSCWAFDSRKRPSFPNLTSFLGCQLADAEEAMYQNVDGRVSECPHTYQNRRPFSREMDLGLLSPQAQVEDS
# [19] = target: Non-receptor tyrosine-protein kinase TYK2 (Homo sapiens) (UniProt P29597); conditions: at 1 µM;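 also: values are mean percent inhibition of TYK2 kinase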
# [20] = target: T2, Tyrosine-protein kinase receptor TYRO3 (Homo sapiens) (UniProt Q06418); conditions: at 0.1 µM;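 also: reported percentages are averaged inhibition values of TYRO3 kinase activity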
# T2 sequence (whole entry): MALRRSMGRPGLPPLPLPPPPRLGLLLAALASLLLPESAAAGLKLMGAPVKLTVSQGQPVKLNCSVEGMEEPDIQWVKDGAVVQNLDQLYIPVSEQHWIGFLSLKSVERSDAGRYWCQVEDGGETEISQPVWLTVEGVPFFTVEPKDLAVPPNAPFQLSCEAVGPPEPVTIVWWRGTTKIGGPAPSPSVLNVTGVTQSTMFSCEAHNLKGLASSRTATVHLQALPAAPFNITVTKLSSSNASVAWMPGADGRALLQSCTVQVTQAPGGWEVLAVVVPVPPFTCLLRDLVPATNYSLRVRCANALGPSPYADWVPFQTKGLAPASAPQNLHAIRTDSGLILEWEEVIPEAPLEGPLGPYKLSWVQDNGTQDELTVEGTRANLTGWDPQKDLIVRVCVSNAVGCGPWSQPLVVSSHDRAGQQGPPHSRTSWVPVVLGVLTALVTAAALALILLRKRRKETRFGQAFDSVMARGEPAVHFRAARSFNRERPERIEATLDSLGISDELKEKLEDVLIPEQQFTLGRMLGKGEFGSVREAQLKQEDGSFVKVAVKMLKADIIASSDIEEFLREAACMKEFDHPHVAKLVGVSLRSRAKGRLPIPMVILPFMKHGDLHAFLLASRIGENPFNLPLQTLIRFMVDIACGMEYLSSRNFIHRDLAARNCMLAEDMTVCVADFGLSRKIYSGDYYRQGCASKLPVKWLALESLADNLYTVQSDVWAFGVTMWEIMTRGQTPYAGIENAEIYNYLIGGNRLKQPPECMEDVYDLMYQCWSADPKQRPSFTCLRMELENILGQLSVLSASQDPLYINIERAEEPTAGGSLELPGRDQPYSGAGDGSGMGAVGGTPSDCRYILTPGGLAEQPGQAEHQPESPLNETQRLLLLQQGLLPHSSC
# Sequence of Tyrosine-protein kinase Fes/Fps (Homo sapiens) (P07332 whole entry): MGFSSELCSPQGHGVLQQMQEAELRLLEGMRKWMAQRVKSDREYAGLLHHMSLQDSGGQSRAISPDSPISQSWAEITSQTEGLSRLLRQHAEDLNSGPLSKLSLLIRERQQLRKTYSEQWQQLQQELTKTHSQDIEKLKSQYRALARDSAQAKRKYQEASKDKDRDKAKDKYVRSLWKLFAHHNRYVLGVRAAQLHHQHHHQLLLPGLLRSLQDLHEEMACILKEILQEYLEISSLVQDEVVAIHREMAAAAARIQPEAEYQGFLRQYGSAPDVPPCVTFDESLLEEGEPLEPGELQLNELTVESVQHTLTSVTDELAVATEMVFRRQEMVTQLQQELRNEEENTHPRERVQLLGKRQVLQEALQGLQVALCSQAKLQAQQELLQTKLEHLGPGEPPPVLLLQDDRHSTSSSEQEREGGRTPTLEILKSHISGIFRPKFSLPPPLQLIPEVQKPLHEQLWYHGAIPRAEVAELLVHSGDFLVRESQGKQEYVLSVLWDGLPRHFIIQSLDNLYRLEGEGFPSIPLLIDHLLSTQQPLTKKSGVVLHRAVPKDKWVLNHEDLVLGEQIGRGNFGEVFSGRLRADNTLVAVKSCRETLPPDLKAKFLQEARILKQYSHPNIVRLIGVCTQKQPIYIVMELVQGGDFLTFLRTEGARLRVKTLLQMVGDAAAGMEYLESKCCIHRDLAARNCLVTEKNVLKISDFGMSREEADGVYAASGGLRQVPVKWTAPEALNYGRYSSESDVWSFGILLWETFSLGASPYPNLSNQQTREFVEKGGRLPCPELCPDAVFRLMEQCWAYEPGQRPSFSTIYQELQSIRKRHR
Compound,inhibition [1] [%],inhibition [2] [%],inhibition [3] [%],inhibition [4] [%],inhibition [5] [%],inhibition [6] [%],inhibition [7] [%],inhibition [8] [%],inhibition [9] [%],inhibition [10] [%],inhibition [11] [%],inhibition [12] [%],inhibition [13] [%],inhibition [14] [%],inhibition [15] [%],inhibition [16] [%],inhibition [17] [%],inhibition [18] [%],inhibition [19] [%],inhibition [20] [%]
COc1cc(N2CCN(C(C)C)CC2)ccc1Nc1nc(Nc2ccc(F)cc2C(=O)NC[C@@H](O)CO)c2cc[nH]c2n1,60.2,4.45,20.1,-0.71,5.9,1.11,1.86,1.06,3.63,-2.86,-2.11,4.37,1.14,1.41,1.28,1.53,2.54,0.41,-2.95,2.87
CS(=O)(=O)CCNCc1ccc(-c2ccc3ncnc(Nc4ccc(OCc5ccccc5)c(Br)c4)c3c2)o1,4.54,2.7,1.88,-3.67,4.36,1.07,4.45,0.3,1.62,-4.71,-1.47,4.84,10.8,-0.47,2.16,4.34,1.3,-8.89,-4.08,2.52
Fc1ccc(-c2c(-c3ccncc3)nc3n2CCS3)cc1,1.89,1.15,0.99,-4.25,0.23,-1.78,0.6,1.37,1.47,-6.43,0.11,2.37,2.64,0.25,1.28,0.81,1.71,-1.87,0.83,1.94
O=C(Nc1n[nH]c2cc(-c3cc(F)ccc3F)ccc12)C1CC1,3.05,2.89,3.45,0.53,1.69,1.35,6.04,3.51,2.02,-1.89,0.78,3.33,7.71,0.6,1.91,1.12,4.67,-5.43,-2.35,3.8
COc1cc2ncn(-c3cc(OCc4cccs4)c(C(N)=O)s3)c2cc1OC,12.9,1.87,1.21,-3.02,7.33,1.75,15.3,1.72,12.4,-0.52,1.23,11.1,13.7,2.16,10.3,0.99,4.24,-6.36,0.53,2.86
O=C(NCC1CC1)c1ccc(-c2cccc(C(=O)NC3CC3)c2)cc1,-1.83,1.39,1.59,2.86,8.03,3.33,10.1,4.92,9.43,-0.02,0.84,-0.78,4.28,2.16,3.45,1.49,3.46,0.3,-5.6,3.93
NCc1ccc(-n2c(-c3nonc3N)nc3cnccc32)cc1,5.77,12.8,13,4.07,6.76,6.5,9.9,9.59,6.14,-4.29,0.49,1.73,3.12,1.08,1.4,1.23,3.45,-4.05,-2.73,1.87
O=C(Nc1ccc(Oc2ccc3[nH]c(NC(=O)c4ccccc4)nc3c2)cc1)Nc1cc(C(F)(F)F)ccc1F,7.9,2.28,2.49,2.35,6.8,2.19,18.8,7.91,6.31,-0.39,0.83,9.57,7.53,5.53,39.3,6.63,53.4,-0.18,-0.97,2.33
CN(C)CCOc1ccc(-c2cc(-c3ccc4c(c3)CCC4=NO)c(-c3ccncc3)o2)cc1,-0.96,0.22,-1.71,-4.37,-0.28,-2.17,-0.7,-1.69,-0.19,1.99,-1.71,1.5,7.33,-0.18,-0.16,-0.73,-1.89,-7.59,0.1,-0.87
C[C@@H](Oc1cc(-n2cnc3ccc(OCC4CCN(C)CC4)cc32)sc1C(N)=O)c1ccccc1Cl,7.17,4.96,7.97,5.32,14,9.46,12.5,11.2,8.71,3.93,4.52,2.78,13.7,1.38,-0.37,6.77,16.1,-8.99,-4.49,2.99
O=C1Nc2ccccc2/C1=C/Nc1ccc(-n2cncn2)cc1,11.2,2.67,2.63,2.75,9.98,5.38,24.9,7.96,22,–,2.81,4.93,12.8,4.03,24.1,12.5,53.7,16.4,12.3,3.19
FC(F)(F)c1cccc(Nc2nccc(-c3cnn4nc(-c5ccccc5)ccc34)n2)c1,4.03,1.27,2.38,-1.25,-0.07,1.56,3.34,1.31,2.97,-0.29,1.26,2.98,8.69,2.04,1.17,1.84,18.2,-4.32,-5.81,-0.57
NC(=O)c1cc(-c2ccncc2)cc(-c2ccccc2)c1N,4.57,3.8,3.92,8.68,6.54,5.47,8.42,7.6,6.17,0.6,1.49,6.05,27,1.74,5.65,-1.2,4.55,-0.35,-2.55,2.62
